Results taken from PubChem BioAssay (Tox21).
Unmarked numbers belong to inactive results. Inconclusive results are not listed. A call without a number means that no potency is given here. Activity calls are given as the source filed them. Unless noted, calls come from the whole dose curve; as a rule, active = well fitted curve in the direction sought with a large enough effect in the repeat runs; inconclusive = weak or mixed curves; inactive = no such curve, though single readings can be large; an effect the other way counts as inactive or inconclusive.

Tests used:
[1] = qHTS assay to identify small molecule agonists of the androgen receptor (AR) signaling pathway in the presence of an antagonist - cell viability counter screen (AID 1259379); note: nearly all actives have a fitted effect of over 25% in size; note: potency is the fitted concentration of half-maximal effect
Procedure, shortened: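 Cytotoxicity is assessed by CellTiter-Fluor in MDA-kb2 cells carrying an MMTV-driven luciferase reporter. Cells receive 3.0uM nilutamide plus compounds at 15 concentrations and incubate 16 hr at 37C without CO2 before fluorescence reading.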

[2] = molecular target: Androgen receptor (Homo sapiens) (UniProt P10275); assay: qHTS assay to identify small molecule agonists of the androgen receptor (AR) signaling pathway in the presence of an antagonist (AID 1259381; calls by dose curve; note: nearly all actives have a fitted effect of over 15% in size)
Androgen receptor (Homo sapiens), sequence (P10275 whole entry, looked up): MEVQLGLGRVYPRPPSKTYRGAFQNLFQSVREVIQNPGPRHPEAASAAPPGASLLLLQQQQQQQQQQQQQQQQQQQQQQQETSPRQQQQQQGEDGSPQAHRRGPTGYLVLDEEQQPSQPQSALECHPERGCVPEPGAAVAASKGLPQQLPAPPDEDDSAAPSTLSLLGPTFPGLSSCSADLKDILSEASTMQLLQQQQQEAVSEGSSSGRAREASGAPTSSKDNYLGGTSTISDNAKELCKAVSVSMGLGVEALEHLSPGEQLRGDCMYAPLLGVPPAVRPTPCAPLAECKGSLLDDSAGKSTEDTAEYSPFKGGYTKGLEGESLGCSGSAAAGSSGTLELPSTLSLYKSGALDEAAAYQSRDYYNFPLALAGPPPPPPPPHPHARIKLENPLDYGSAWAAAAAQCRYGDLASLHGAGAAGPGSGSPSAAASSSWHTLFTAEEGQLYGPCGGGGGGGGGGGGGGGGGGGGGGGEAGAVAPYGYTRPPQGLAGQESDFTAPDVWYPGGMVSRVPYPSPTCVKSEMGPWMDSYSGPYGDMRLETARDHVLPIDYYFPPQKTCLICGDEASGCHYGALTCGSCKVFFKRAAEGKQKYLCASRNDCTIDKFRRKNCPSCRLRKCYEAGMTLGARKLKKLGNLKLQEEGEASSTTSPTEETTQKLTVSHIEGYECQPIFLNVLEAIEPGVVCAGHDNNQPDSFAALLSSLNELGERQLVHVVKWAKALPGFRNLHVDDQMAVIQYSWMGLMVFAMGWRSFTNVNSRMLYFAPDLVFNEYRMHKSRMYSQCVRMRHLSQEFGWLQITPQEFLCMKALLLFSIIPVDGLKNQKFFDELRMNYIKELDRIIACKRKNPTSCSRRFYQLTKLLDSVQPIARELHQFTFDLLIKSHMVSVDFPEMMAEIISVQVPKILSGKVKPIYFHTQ
Procedure, shortened: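 Agonist-mode confirmation screen: human MDA-kb2 cells stably expressing luciferase under an MMTV promoter bearing AR and GR response elements, co-treated with 3.0uM nilutamide (final). Luminescence measured after 16hr compound incubation.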

[3] = molecular target: Estrogen receptor (Homo sapiens) (UniProt P03372); assay: qHTS assay to identify small molecule agonists of the estrogen receptor alpha (ER-alpha) signaling pathway in the presence of an antagonist (AID 1259383; calls by dose curve; note: top concentration of the series differs between compounds; nearly all actives have a fitted effect of over 15% in size)
Estrogen receptor (Homo sapiens), sequence (P03372 whole entry, looked up): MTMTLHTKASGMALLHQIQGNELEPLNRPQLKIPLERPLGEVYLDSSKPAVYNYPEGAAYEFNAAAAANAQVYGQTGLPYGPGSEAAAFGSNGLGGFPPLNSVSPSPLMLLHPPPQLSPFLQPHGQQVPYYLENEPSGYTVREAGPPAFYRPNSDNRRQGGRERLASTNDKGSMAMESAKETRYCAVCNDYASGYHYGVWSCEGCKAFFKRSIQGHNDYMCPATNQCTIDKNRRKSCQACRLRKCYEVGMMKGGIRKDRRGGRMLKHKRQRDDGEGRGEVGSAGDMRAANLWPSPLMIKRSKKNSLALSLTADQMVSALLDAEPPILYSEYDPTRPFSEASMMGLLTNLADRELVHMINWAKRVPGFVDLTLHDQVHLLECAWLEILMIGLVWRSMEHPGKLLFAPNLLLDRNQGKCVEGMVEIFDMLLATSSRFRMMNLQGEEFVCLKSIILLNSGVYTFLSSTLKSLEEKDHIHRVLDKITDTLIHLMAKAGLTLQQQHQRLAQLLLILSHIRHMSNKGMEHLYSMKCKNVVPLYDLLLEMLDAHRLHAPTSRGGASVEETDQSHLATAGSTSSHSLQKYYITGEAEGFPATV
Procedure, shortened: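 Agonist-mode confirmation in the presence of the ER antagonist ICI-182,780 at 10.0nM final. Breast-derived VM7Luc4E2 reporter cells were exposed to compounds for 22hr, and ERE-driven luciferase was quantified by luminescence.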

[4] = qHTS assay to identify small molecule agonists or antagonists of the thyroid stimulating hormone receptor (TSHR) signaling pathway - wild type cell line counter screen (AID 1259384; calls by dose curve)
Procedure, shortened: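 Wild-type HEK293 cells were plated 18 h at 37 C/5% CO2, pin-dosed with compound plus Ro20-1724 medium, held 30 min at room temperature, then given cAMP-d2 and anti-cAMP-cryptate; fluorescence was read after 1 h. Fifteen concentrations, triplicate.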

[5] = qHTS assay to identify small molecule agonists of the estrogen receptor alpha (ER-alpha) signaling pathway in the presence of an antagonist - cell viability counter screen (AID 1259386);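 note: cells exposed to compounds for 22 h at 37 °C before the viability read; nearly all actives have a fitted effect of over 30% in size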; note: potency is the fitted concentration of half-maximal effect
Procedure, shortened: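 Cytotoxicity was measured in parallel with the ERE-luciferase agonist screen, in the same wells. The cells were VM7Luc4E2, which endogenously express ER-alpha, and treatment was with compounds plus 10.0nM ICI-182,780 for 22hr.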

[6] = molecular target: Progesterone receptor (Homo sapiens) (UniProt P06401); assay: qHTS assay to identify small molecule agonists of the progesterone receptor (PR) signaling pathway (AID 1346784; calls by dose curve; note: nearly all actives have a fitted effect of over 30% in size)
Progesterone receptor (Homo sapiens), sequence (P06401 whole entry, looked up): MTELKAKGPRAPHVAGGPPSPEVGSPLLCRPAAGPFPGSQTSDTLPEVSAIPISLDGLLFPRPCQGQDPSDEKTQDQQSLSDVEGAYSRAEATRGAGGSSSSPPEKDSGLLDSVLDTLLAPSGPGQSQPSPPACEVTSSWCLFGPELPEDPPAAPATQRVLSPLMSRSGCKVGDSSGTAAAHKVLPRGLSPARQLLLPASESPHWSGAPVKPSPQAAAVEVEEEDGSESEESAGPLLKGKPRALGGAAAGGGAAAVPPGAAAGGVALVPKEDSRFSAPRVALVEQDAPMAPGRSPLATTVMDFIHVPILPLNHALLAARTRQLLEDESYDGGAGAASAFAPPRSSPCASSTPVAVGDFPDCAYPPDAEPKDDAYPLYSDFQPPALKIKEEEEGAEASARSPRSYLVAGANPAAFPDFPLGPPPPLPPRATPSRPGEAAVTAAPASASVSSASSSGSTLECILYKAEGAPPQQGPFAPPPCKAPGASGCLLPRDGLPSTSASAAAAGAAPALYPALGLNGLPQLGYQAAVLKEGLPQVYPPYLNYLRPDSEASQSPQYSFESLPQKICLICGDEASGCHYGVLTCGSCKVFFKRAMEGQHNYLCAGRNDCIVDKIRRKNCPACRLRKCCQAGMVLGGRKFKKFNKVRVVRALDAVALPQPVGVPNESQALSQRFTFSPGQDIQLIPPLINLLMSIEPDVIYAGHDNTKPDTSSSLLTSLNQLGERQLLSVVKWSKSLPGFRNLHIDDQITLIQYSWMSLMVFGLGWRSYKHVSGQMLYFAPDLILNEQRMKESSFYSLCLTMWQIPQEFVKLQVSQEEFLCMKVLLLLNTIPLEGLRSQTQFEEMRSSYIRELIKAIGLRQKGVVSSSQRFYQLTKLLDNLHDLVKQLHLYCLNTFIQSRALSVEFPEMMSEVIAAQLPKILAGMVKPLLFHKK
Procedure, shortened: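 Fluorescence from LiveBLAzer B/G FRET substrate cleavage (2 hr, RT) reported PR activation in PR-UAS-bla HEK 293T cells treated 16 hr at 37C/5% CO2 with compounds; medium contained 2% charcoal-stripped FBS.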

[7] = molecular target: Progesterone receptor (Homo sapiens) (UniProt P06401); assay: qHTS assay to identify small molecule antagonists of the progesterone receptor (PR) signaling pathway (AID 1346795; active = well fitted inhibition curve with a large enough effect in the signal ratio in the repeat runs, not every such curve was filed as active; the % refers to the signal ratio; note: potency is the fitted concentration of half-maximal effect)
Procedure, shortened: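 Fluorescence intensity measured 2 hr after adding beta-lactamase FRET substrate to PR-UAS-bla HEK293T cells that had been co-treated 16 hr with compound and 1 nM R5020 (final concentration) in 2% charcoal-stripped FBS.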

[8] = qHTS assay to identify small molecule antagonists of the TGF-beta/Smad signaling pathway - cell viability counter screen (AID 1346824); note: nearly all actives have a fitted effect of over 50% in size; note: potency is the fitted concentration of half-maximal effect
Procedure, shortened: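 SBE-bla HEK 293T cells were plated overnight at 37 C, then given compounds in DMSO plus TGF-beta1 (added as 0.25 ng/mL solution) for 5 hr. After the bla read, CellTiter-Glo was added to the same wells and luminescence read after 30 min at room temperature.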

[9] = qHTS assay to identify small molecule agonists of the TGF-beta/Smad signaling pathway - cell viability counter screen (AID 1346829); note: nearly all actives have a fitted effect of over 45% in size; note: potency is the fitted concentration of half-maximal effect
Procedure, shortened: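 Here the cytotoxicity of library compounds is measured in SBE-bla HEK 293T cells treated for 5 hr, using CellTiter-Glo added to wells already read for the beta-lactamase reporter.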

[10] = qHTS assay to identify small molecule agonists of the TGF-beta/Smad signaling pathway (AID 1346859; active = well fitted activation curve with a large enough effect in the signal ratio in the repeat runs, not every such curve was filed as active; the % refers to the signal ratio; note: series mostly up to about 77 µM)
Procedure, shortened: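 After overnight seeding, SBE-bla HEK 293T cells are dosed with compounds in DMSO and kept 5 hr at 37 C, 5% CO2. LiveBLAzer-type FRET substrate is then applied for 2 hr at room temperature.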

[11] = molecular target: Thyrotropin-releasing hormone receptor (Homo sapiens) (UniProt P34981); assay: qHTS assay to identify small molecule antagonists of the thyrotropin-releasing hormone receptor (TRHR) signaling pathway (AID 1346877; active = well fitted inhibition curve with a large enough effect in the repeat runs, not every such curve was filed as active; note: series mostly up to about 51 µM)
Thyrotropin-releasing hormone receptor (Homo sapiens), sequence (P34981 whole entry, looked up): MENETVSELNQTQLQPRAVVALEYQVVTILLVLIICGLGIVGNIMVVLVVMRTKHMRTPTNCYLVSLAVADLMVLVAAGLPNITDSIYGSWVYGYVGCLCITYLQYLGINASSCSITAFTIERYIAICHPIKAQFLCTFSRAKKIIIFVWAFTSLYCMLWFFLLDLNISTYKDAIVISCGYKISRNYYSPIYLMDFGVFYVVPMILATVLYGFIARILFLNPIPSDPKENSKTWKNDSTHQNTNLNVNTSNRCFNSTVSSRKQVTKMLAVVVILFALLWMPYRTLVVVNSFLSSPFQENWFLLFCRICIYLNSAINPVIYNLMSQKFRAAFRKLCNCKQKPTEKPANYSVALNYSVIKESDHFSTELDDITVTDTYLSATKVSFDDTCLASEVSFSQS
Procedure, shortened: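 Antagonism is measured as suppression of the calcium response to 1 nM TRH in TRHR-HEK293 cells that have been dye-loaded for 2 h at 37 °C after overnight plating. Each compound is tested at 15 concentrations in triplicate.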

[12] = molecular target: Thyrotropin-releasing hormone receptor (Homo sapiens) (UniProt P34981); assay: qHTS assay to identify small molecule agonists of the thyrotropin-releasing hormone receptor (TRHR) signaling pathway (AID 1346891; calls by dose curve;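 note: HEK293 cells expressing TRHR with calcium dye readout; series mostly up to about 58 µM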)
Procedure, shortened: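 Compounds were tested as agonists at 15 concentrations, in triplicate, on TRHR-Hek293 cells; calcium-sensitive dye fluorescence was recorded for 3 min following addition.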

[13] = qHTS assay to identify small molecule agonists of the estrogen receptor beta (ER-beta) signaling pathway - cell viability counter screen (AID 1259380); note: nearly all actives have a fitted effect of over 30% in size; note: potency is the fitted concentration of half-maximal effect
Procedure, shortened: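 Cytotoxicity is measured in parallel with the reporter screen: after 16 hr compound exposure at 37C and a 2 hr LiveBLAzer step, CellTiter-Glo is added to the same ER-beta-UAS-bla HEK293T wells and luminescence read after 30 min.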

[14] = molecular target: Thyrotropin receptor (Homo sapiens) (UniProt P16473); assay: qHTS assay to identify small molecule antagonists of the thyroid stimulating hormone receptor (TSHR) signaling pathway (AID 1259385; calls by dose curve; note: nearly all actives have a fitted effect of over 20% in size; note: potency is the fitted concentration of half-maximal effect)
Thyrotropin receptor (Homo sapiens), sequence (P16473 whole entry, looked up): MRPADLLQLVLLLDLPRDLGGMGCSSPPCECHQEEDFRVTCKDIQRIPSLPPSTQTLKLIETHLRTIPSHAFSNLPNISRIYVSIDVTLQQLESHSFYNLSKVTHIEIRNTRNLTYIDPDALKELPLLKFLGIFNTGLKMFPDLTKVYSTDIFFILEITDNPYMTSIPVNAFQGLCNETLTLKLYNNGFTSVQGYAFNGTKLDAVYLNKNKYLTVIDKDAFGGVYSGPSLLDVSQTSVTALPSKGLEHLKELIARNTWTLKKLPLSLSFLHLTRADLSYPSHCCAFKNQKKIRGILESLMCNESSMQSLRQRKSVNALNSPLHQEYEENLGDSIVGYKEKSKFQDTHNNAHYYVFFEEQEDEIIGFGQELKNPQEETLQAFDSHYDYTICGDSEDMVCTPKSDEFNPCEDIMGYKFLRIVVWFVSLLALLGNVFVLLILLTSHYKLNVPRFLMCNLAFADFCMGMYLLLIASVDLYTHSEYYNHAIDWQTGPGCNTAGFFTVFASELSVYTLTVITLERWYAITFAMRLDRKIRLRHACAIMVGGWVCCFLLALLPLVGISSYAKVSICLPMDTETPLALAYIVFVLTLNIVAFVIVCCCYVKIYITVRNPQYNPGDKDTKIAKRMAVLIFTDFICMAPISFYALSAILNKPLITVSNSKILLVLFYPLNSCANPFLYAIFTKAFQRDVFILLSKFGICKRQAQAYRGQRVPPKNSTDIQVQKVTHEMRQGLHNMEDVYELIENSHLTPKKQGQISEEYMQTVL
Procedure, shortened: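 TSHR-HEK293 cells were plated and held 18 h at 37C/5% CO2, then given compound plus Ro20-1724 and stimulated with TSH at 1.5 ng/mL final. After 30 min at room temperature, cAMP was detected with cAMP-d2/anti-cAMP-cryptate (1 h) by fluorescence.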

[15] = Human pregnane X receptor (PXR) small molecule agonists, qHTS cell viability counter screen (AID 1346977); note: nearly all actives have a fitted effect of over 50% in size; note: potency is the fitted concentration of half-maximal effect
Procedure, shortened: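 Viability counter screen: CellTiter-Fluor signal in PXR-Luc HepG2 cells, 24hr compound exposure, 37C, 5% CO2.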

[16] = qHTS assay to identify small molecule antagonists of the progesterone receptor (PR) signaling pathway - cell viability counter screen (AID 1346798); note: nearly all actives have a fitted effect of over 50% in size; note: potency is the fitted concentration of half-maximal effect
Procedure, shortened: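 CellTiter-Glo luminescence; PR-UAS-bla HEK293T, 3,000 cells/well; compound + R5020, 16 hr, 37C/5% CO2; 30 min RT before read.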

[17] = qHTS assay to identify small molecule agonists of the progesterone receptor (PR) signaling pathway - cell viability counter screen (AID 1346799; calls by dose curve; note: nearly all actives have a fitted effect of over 45% in size; note: potency is the fitted concentration of half-maximal effect)
Procedure, shortened: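 In parallel with the beta-lactamase readout, cytotoxicity toward PR-UAS-bla HEK293T cells was measured by CellTiter-Glo luminescence following 16 hr compound incubation in 2% charcoal-stripped FBS medium.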

[18] = qHTS assay to identify small molecule antagonists of the estrogen receptor beta (ER-beta) signaling pathway - cell viability counter screen (AID 1259382); note: nearly all actives have a fitted effect of over 55% in size; note: potency is the fitted concentration of half-maximal effect
Procedure, shortened: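 Cytotoxicity counter screen multiplexed with the beta-lactamase antagonist assay: GripTite HEK293T ER-beta-bla cells were treated 16 hr with test chemicals in the presence of 1nM 17-beta-estradiol, and viability was measured by CellTiter-Glo.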

| SMILES | Potency [1] | Potency [2] | Potency [3] | outcome [4] | Potency [5] | Potency [6] | Potency [7] | Potency [8] | Potency [9] | outcome [10] | Potency [11] | Potency [12] | Potency [13] | Potency [14] | Potency [15] | Potency [16] | Potency [17] | Potency [18] | activation [2] | cAMP activity change [4] |
| --- | --- | --- | --- | --- | --- | --- | --- | --- | --- | --- | --- | --- | --- | --- | --- | --- | --- | --- | --- | --- |
| CC(C)N1C(=O)N(c2ccccc2)CSC1=NC(C)(C)C | inactive | inactive | inactive | inactive | inactive | inactive | 17.2 µM (active) | inactive | inactive | inactive | inactive | inactive |  |  |  |  |  |  |  |  |
| ClC1=C(Cl)[C@]2(Cl)[C@H]3[C@H]([C@H]4C=C[C@H]3C4)[C@@]1(Cl)C2(Cl)Cl | inactive |  | inactive | inactive | inactive | inactive |  | inactive | inactive | inactive | inactive | inactive | inactive | inactive | inactive |  |  |  |  |  |
| Oc1ccc(I)cc1 | inactive |  | inactive | inactive | inactive | inactive |  | inactive |  |  |  |  | inactive | inactive | inactive | inactive | inactive |  |  |  |
| c1cc[c]([Sb]([c]2ccccc2)[c]2ccccc2)cc1 | inactive | inactive |  | inactive | inactive |  |  | inactive | inactive |  | inactive | inactive |  | inactive | inactive |  |  |  |  |  |
| CC(=O)[O-].CC(=O)[O-].[Hg+2] | 10.9 µM (active) |  |  |  | 21.7 µM (active) |  |  | 13.8 µM (active) | 24.5 µM (active) |  |  |  | 3.06 µM (active) |  | 6.11 µM (active) | 1.37 µM (active) | 3.44 µM (active) |  |  |  |
| CCOC(=O)OC1=C(c2cc(C)ccc2C)C(=O)NC12CCC(OC)CC2 (centres undefined) | inactive |  | inactive | inactive | inactive |  |  | inactive |  | inactive | inactive | inactive |  | inactive | inactive | inactive | inactive | inactive |  |  |
| O=[N+]([O-])c1ccc2ccc3cccc4ccc1c2c34 | 48.5 µM (active) | inactive | inactive |  | 38.5 µM (active) | inactive |  | inactive | inactive |  | inactive | inactive |  |  |  | inactive | inactive | inactive |  |  |
| Oc1ccc(C2(c3ccc(O)cc3)c3ccccc3-c3ccccc32)cc1 | 34.4 µM (active) |  | inactive | inactive |  |  |  | inactive |  |  | inactive | inactive | 48.6 µM (active) | inactive |  | 48.6 µM (active) |  |  |  |  |
| Cn1cc(C2=C(c3cn(C4CCN(Cc5ccccn5)CC4)c4ccccc34)C(=O)NC2=O)c2ccccc21 | 11.9 µM (active) |  |  | inactive | inactive | inactive |  | inactive | inactive |  |  |  | inactive | inactive |  |  |  |  |  |  |
| N#C/C=C/C#N | inactive |  |  | inactive | inactive | inactive | 45.3 µM (active) | inactive | inactive |  | inactive | inactive | inactive | inactive | inactive | inactive | inactive |  |  |  |
| CCCCCCCCCCCCBr | inactive |  | inactive | inactive | inactive | inactive |  | inactive | inactive | inactive | inactive | inactive | 43.3 µM (active) | inactive | inactive |  |  |  |  |  |
| CCCCOCN(C(=O)CCl)c1c(CC)cccc1CC | inactive | inactive | inactive | inactive | inactive | inactive |  | inactive |  |  |  |  |  | 61.1 µM (active) |  | inactive |  | inactive |  |  |
| CCN(CC)c1c([N+](=O)[O-])cc(C(F)(F)F)c(N)c1[N+](=O)[O-] | inactive | inactive | inactive | inactive |  | inactive |  | inactive | inactive | inactive | inactive | inactive |  |  | inactive |  |  | inactive |  |  |
| C[CH2][Hg][N]1C(=O)C2C(C1=O)C1(Cl)C(Cl)=C(Cl)C2(Cl)C1(Cl)Cl (centres undefined) | 13 µM (active) |  |  |  |  |  |  |  |  |  |  |  |  | 14.6 µM (active) |  | 14.6 µM (active) |  | 11.6 µM (active) | -7.84% [at 19 µM] | 11% [at 18.9 µM] |
| C=CCC1=C(C)C(OC(=O)C2C(C=C(C)C)C2(C)C)CC1=O (centres undefined) | 61.1 µM (active) |  | inactive | inactive |  |  |  |  | inactive | inactive | inactive |  |  | 61.1 µM (active) |  |  |  | inactive |  |  |
